# Measured values: PubChem BioAssay AID2330 (Broad Institute, 2010)
# The campaign covered roughly 37,000 compounds. About 2,800 (7.6%) were called active. Inconclusive results (about 1%) are left out. The sample holds actives, similar compounds and a random draw of the others, so the mix is not that of the screen. A number with no mark means an inactive call. Cut-off read from the data, not from the text of the source: active = inhibition above about 80%; inconclusive = no clear call, values can overlap the other calls; inactive = below that.
# Experiment: NOMO-1 AML cell viability reduction, primary screen, STK33 inhibitor project, CellTiter-Glo luminescence (AID 2330)
# Conditions: NOMO-1 AML viability, 72 h, active compounds read high, concentration not given here
row,SMILES,inhibition
1,O=C(CS(=O)(=O)Cc1ccccc1)Nc1cccnc1,4.64%
2,Cc1ccc(S(=O)(=O)N(C)C[C@H]2Oc3ccc(NS(=O)(=O)c4ccccc4)cc3CC(=O)N([C@@H](C)CO)C[C@H]2C)cc1,-0.416%
3,CCOc1c(S(=O)(=O)NCc2cccnc2)ccc(Cl)c1Cl,-5.95%
4,COc1ccc(OC)c(S(=O)(=O)N(C)CC(=O)Nc2cccc(Cl)c2C)c1,-0.499%
5,COC(=O)C(C)N(C(=O)c1ccccc1[N+](=O)[O-])c1c(C)cccc1C (stereo not given),3.25%
6,C[C@H]1CN([C@@H](C)CO)C(=O)Cc2cc(NC(=O)NC3CCCCC3)ccc2O[C@@H]1CN(C)Cc1ccc(Oc2ccccc2)cc1,94.9% (active)
7,COc1ccc(NC(=O)N(C)C[C@@H]2Oc3c(NC(=O)Nc4cccc5ccccc45)cccc3C(=O)N([C@@H](C)CO)C[C@H]2C)cc1,33.8%
8,COc1cc(NC(=O)COc2cc(C)c(Br)c(C)c2)c(OC)cc1Cl,6.99%
9,Cc1ccc(S(=O)(=O)N(C)C[C@H]2Oc3ccc(NC(=O)Cc4cn(C)c5ccccc45)cc3CC(=O)N([C@@H](C)CO)C[C@H]2C)cc1,15.7%
10,COc1ccc(NC(=O)Nc2ccc3c(c2)CC(=O)N([C@H](C)CO)C[C@H](C)[C@H](CN(C)S(=O)(=O)c2ccccc2)O3)cc1,57.6%
11,C[C@H]1CN([C@@H](C)CO)C(=O)c2cccc(NC(=O)NC3CCCCC3)c2O[C@H]1CN(C)CC1CCCCC1,15.4%
12,C[C@@H]1CN([C@@H](C)CO)C(=O)c2cccc(N(C)C)c2O[C@H]1CN(C)S(=O)(=O)c1cccs1,22.8%
13,CCCN(Cc1cc2cccc(C)c2[nH]c1=O)S(C)(=O)=O,10.7%
14,COc1ccc(S(=O)(=O)N(C)C[C@H]2Oc3ccc(NS(=O)(=O)c4ccc(C)cc4)cc3CC(=O)N([C@@H](C)CO)C[C@@H]2C)cc1,16.4%
15,COC(=O)c1ccc(NC(=O)CN(c2ccc(C)c(Cl)c2)S(C)(=O)=O)cc1,-3.13%
16,CC(C)(C)c1ccc(-c2[nH]nc(NC(=O)c3ccccc3Cl)c2Br)cc1,123% (active)
17,COC(=O)Nc1nc2ccc(Sc3ccccc3)cc2[nH]1,114% (active)
18,C[C@@H]1CN([C@H](C)CO)C(=O)c2cc(NC(=O)Nc3ccc4c(c3)OCO4)ccc2O[C@@H]1CN(C)Cc1ccc(C(F)(F)F)cc1,50.9%
19,O=C(Cn1cnc([N+](=O)[O-])n1)Nc1c(Cl)cccc1Cl,-1.21%
20,Cc1noc(C)c1S(=O)(=O)Nc1ccc2c(c1)CC(=O)N([C@H](C)CO)C[C@H](C)[C@H](CN(C)S(=O)(=O)c1cn(C)cn1)O2,-3.68%

row,SMILES,inhibition
1,Oc1cc2c(cc1O)CN(C(=S)NCCc1ccc(Cl)cc1)CCC2,96.6% (active)
2,C=CCn1c(SCc2nc3ccccc3[nH]2)nnc1-c1cccc(C)c1,1.23%
3,Cc1ccc(S(=O)(=O)Nc2ccc3c(c2)C(=O)N([C@@H](C)CO)C[C@H](C)[C@@H](CN(C)Cc2ccc4c(c2)OCO4)O3)cc1,24.6%
4,C[C@H]1CN([C@@H](C)CO)C(=O)Cc2cc(NS(=O)(=O)c3ccccc3)ccc2O[C@H]1CN(C)Cc1ccc(C(=O)Nc2ccccc2N)cc1,141% (active)
5,Cc1cc(C(=O)Nc2cccc3c2O[C@@H](CN(C)Cc2ccc(C(=O)O)cc2)[C@H](C)CN([C@@H](C)CO)C3=O)n(C)n1,0.233%
6,C[C@@H]1CN([C@H](C)CO)C(=O)Cc2cc(NS(=O)(=O)c3cccs3)ccc2O[C@@H]1CN(C)Cc1ccc(C(=O)O)cc1,-19.7%
7,C[C@@H]1CN([C@H](C)CO)C(=O)Cc2cc(NC(=O)c3ccncc3)ccc2O[C@H]1CN(C)S(=O)(=O)c1cccs1,13.9%
8,COC(=O)C(C)N(C#N)c1nc(C)nc(C)n1 (stereo not given),113% (active)
9,COc1ccc(S(=O)(=O)Nc2cccc3c2O[C@@H](CN(C)S(=O)(=O)c2c(C)noc2C)[C@@H](C)CN([C@H](C)CO)C3=O)cc1,0.67%
10,Cc1nnc(SCC(=O)Nc2cc(Cl)ccc2C)s1,22.1%
11,C[C@H]1CN([C@@H](C)CO)C(=O)c2cccc(NS(=O)(=O)c3ccccc3)c2O[C@@H]1CN(C)C(=O)Nc1ccc(C(F)(F)F)cc1,-8.64%
12,CC(C)(C)c1ccc(OCC(=O)Nc2cccc(NC(=O)c3ccccc3)c2)cc1,25.3%
13,C[C@H]1CN([C@@H](C)CO)C(=O)c2cc(NC(=O)Nc3cccc4ccccc34)ccc2O[C@@H]1CN(C)C,-2.04%
14,CC(C)NC(=O)Nc1ccc2c(c1)C(=O)N([C@@H](C)CO)C[C@@H](C)[C@H](CN(C)C(=O)NC1CCCCC1)O2,30.5%
15,COc1cccc2cc(C(=O)Nc3sc4c(c3C(N)=O)CCCCC4)c(=O)oc12,6.77%
16,C[C@@H]1CN([C@H](C)CO)C(=O)c2cc(NC(=O)Cn3cnnn3)ccc2O[C@@H]1CN(C)Cc1ccc(C(F)(F)F)cc1,21.9%
17,Cc1noc(C)c1S(=O)(=O)Nc1cccc2c1O[C@H](CN(C)Cc1ccc(C(F)(F)F)cc1)[C@H](C)CN([C@@H](C)CO)C2=O,11.5%
18,C[C@H]1CN([C@@H](C)CO)C(=O)Cc2cc(NC(=O)NC3CCCCC3)ccc2O[C@H]1CN(C)S(=O)(=O)c1ccccc1,0.581%
19,COc1ccc(S(=O)(=O)N(C)C[C@H]2Oc3ccc(N(C)C)cc3C(=O)N([C@@H](C)CO)C[C@@H]2C)cc1,11.7%
20,Cc1noc(C)c1S(=O)(=O)Nc1ccc2c(c1)CC(=O)N([C@H](C)CO)C[C@@H](C)[C@@H](CN(C)Cc1ccc(C(=O)O)cc1)O2,-16.8%
